Each structure is given as a SMILES string. The panel holds about 83,000 compounds, 20% with a hit somewhere; the sample as a whole holds those more often.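 The test compound was applied at a single concentration to cells in 96-well plates for 48 hours, and percent growth was recorded.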 The source made the active and inactive calls. How the source made its calls: active means growth percent below 10; inactive means the rest.

We go through eleven compounds from PubChem BioAssay (NCI).

This experiment has as its system HL-60(TB) leukemia. Briefly: NCI-60 one-dose screen, 48 h (100 = growth as untreated, 0 = no growth, -100 = all killed). Conditions: 10 µM unless noted.
Take `CC(C)n1cnc2c(Nc3cccc(Cl)c3)nc(N[C@H]3CCCC[C@@H]3N)nc21`: the growth is 25.1% (inactive).

Consider `COc1ccc(-c2nnc(SCC(=O)Nc3ccc(C(=O)/C=C/c4ccccc4)cc3)n2-c2ccccc2)cc1OC`, for which the growth was 65.3% (inactive). For `NC1(c2ccc(-c3nc4ccn5c(=O)[nH]nc5c4cc3-c3ccccc3)cc2)CCC1`, the growth was 50.1% (inactive).

Consider `O=C(NO)c1ccc(-n2nc(-c3ccccc3)c3ccccc32)cc1`, for which the growth is 62.4% (inactive). Under `COc1ccc(-c2csc(N(C(=O)N3CCN(c4cc5c(cc4F)c(=O)c(C(=O)O)cn5C4CC4)CC3)c3ccccc3)n2)cc1` stands -29.6% (active); under `COc1cc(/C=C/C(=O)C(C(=O)/C=C/c2ccc(OC(=O)CCNC34CC5CC(CC(C5)C3)C4)c(OC)c2)C(=O)CCNC23CC4CC(CC(C4)C2)C3)ccc1OC(=O)CCNC12CC3CC(CC(C3)C1)C2` (stereo unspecified), -30.3% (active); under `Cc1ccc(S(=O)(=O)Oc2ccc(Br)cc2Br)cc1`, 41.5% (inactive). With `CC(C)N(Cc1ccccc1)c1c(S)ssc1=S`, the growth is -23.3% (active).

Turning to `C[C@]12CCC(=O)C[C@H]1CC[C@@H]1[C@@H]2CC[C@@]2(C)[C@H]1CC[C@]2(O)C(=O)CO`, the growth was 126% (inactive). Next, `CC[C@@H](C)/C=C(C)/C=C/C(O)=C1\C(=O)N[C@@H](Cc2ccc(OC(=O)[C@@](OC)(c3ccccc3)C(F)(F)F)cc2)C1=O`: 8.34% (active). Next, `CC1(C)CC[C@]2(c3nnc(-c4ccncc4)o3)CC[C@H]3C(=CC[C@H]4[C@@]3(C)CC[C@H]3C(C)(C)C(=O)CC[C@]43C)[C@@H]2C1`: 3% (active).
